Source: PubChem BioAssay (EPA / NIEHS)
Active and inactive are the calls of the source. The calls were made as follows: active = hit-call score of the fitted dose curve at least 0.9, where 1 is the maximum; inactive = score below 0.9.

Tests used:
[1] = ATG_GLI_CIS: Attagene CIS-FACTORIAL HepG2 Assay for human Zinc Finger Protein GLI1 (AID 2282945); settings: HepG2, Attagene cis-factorial reporter mRNA, GLI element; actives raise or lower the signal
Outline: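 Bidirectional curve fits relative to DMSO, using reporter mRNA levels from RT-PCR plus capillary electrophoresis. Cells were HepG2 transiently carrying cis-regulated reporter constructs, harvested 24 h after dosing.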

[2] = target: Bile acid receptor (Homo sapiens) (UniProt Q96RI1); assay: ATG_IR1_CIS: Attagene CIS-FACTORIAL HepG2 Assay for human Nuclear Receptor Subfamily 1 Group H Member 4 (NR1H4), IR1 submotif (AID 2282946); settings: IR1 reporter transcription, actives raise or lower the signal
Chain of Bile acid receptor (Homo sapiens) (Q96RI1 whole entry, looked up, the tested form may be a part): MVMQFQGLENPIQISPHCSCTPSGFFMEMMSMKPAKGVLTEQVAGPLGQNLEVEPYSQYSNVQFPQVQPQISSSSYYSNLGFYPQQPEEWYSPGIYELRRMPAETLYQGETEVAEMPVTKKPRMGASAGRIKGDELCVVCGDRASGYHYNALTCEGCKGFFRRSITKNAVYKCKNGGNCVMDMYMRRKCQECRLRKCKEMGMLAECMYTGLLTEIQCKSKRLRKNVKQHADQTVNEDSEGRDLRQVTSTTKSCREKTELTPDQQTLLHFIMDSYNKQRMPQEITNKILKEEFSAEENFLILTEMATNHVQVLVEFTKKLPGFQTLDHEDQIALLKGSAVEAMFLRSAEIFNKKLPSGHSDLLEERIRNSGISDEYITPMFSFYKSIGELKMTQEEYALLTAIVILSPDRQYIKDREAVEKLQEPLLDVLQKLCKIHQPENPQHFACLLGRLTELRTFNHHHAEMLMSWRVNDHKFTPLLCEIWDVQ
Outline: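 Cells (human HepG2) carry transiently transfected cis-promoter reporter transcription units. Compounds are incubated 24 h, total RNA is reverse-transcribed and amplified, and labelled fragments are resolved by capillary electrophoresis. Curves use DMSO as baseline.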

[3] = ATG_ISRE_CIS: Attagene CIS-FACTORIAL HepG2 Assay for human Interferon Regulatory Factor 1 (IRF1) binding to an Interferon-Stimulated Response Element (ISRE) (AID 2282948); settings: HepG2 ISRE cis-reporter (Attagene), mRNA transcription readout; actives raise or lower the signal
Outline: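 Cell-based cis-reporter assay; HepG2; 24 h exposure; reporter mRNA by RT-PCR plus capillary electrophoresis fluorescence; activity in either direction scored relative to DMSO.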

[4] = ATG_M_32_CIS: Attagene CIS-FACTORIAL HepG2 Assay for M32 Transcription Factor (Internal Marker) (AID 2282949); settings: HepG2 Attagene cis-factorial M32 reporter, mRNA; actives raise or lower the signal;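 also: background control marker of the multiplexed CIS panel rather than a real target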
Outline: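 Fluorescent capillary electrophoresis peaks of HpaI-digested, FAM-labelled RT-PCR reporter products give the signal. Source: transiently transfected human liver HepG2 cells, 24 h after chemical dosing; bidirectional fitting against DMSO.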

[5] = ATG_M_06_CIS: Attagene CIS-FACTORIAL HepG2 Assay for M06 Transcription Factor (Internal Marker) (AID 2282950); settings: HepG2 Attagene CIS-FACTORIAL M06 internal marker reporter; actives raise or lower the signal
Outline: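 Fluorescence-labelled RT-PCR products from cis-promoter reporter units, cut with HpaI and resolved by capillary electrophoresis, give the signal. Cells are human HepG2, dosed for 24 h. Serves as background control, fitted relative to DMSO.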

[6] = target: Hypoxia-inducible factor 1-alpha (Homo sapiens) (UniProt Q16665); assay: ATG_HIF1a_CIS: Attagene CIS-FACTORIAL HepG2 Assay for human Hypoxia Inducible Factor 1 (HIF1A) (AID 2282951); settings: HepG2 Attagene cis-factorial HIF1a reporter transcription; actives raise or lower the signal
Chain of Hypoxia-inducible factor 1-alpha (Homo sapiens) (Q16665 whole entry, looked up): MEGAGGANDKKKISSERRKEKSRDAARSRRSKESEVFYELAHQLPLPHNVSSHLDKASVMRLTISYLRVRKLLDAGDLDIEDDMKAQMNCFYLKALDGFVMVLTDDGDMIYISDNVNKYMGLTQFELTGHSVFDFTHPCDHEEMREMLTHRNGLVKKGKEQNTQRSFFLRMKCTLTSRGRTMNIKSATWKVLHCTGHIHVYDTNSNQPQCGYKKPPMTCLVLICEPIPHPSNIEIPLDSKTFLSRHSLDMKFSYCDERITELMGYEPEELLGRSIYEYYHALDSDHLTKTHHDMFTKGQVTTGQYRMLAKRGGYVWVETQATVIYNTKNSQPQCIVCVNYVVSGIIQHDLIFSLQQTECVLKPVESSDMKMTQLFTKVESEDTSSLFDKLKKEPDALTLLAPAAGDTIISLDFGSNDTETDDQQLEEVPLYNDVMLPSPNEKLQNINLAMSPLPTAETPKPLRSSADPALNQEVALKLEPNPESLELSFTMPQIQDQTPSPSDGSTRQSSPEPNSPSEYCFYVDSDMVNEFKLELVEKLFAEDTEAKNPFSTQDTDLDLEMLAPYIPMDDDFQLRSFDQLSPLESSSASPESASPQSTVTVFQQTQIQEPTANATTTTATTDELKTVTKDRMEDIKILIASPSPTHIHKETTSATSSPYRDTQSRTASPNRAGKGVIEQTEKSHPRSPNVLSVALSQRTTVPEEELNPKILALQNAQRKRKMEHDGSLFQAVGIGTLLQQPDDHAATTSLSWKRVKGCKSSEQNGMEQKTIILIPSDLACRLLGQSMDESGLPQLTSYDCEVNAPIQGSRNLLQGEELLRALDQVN
Outline: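 In this multiplexed cell assay, HepG2 cells bearing transfected cis reporters are dosed for 24 h and reporter mRNA is read by RT-PCR plus capillary electrophoresis; signal increases and decreases are both scored against DMSO.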

[7] = target: Hepatocyte nuclear factor 6 (Homo sapiens) (UniProt Q9UBC0); assay: ATG_HNF6_CIS: Attagene CIS-FACTORIAL HepG2 Assay for human Hepatocyte Nuclear Factor 6 (HNF6) (AID 2282952); settings: HepG2 Attagene cis-factorial HNF6 reporter transcription; actives raise or lower the signal
Chain of Hepatocyte nuclear factor 6 (Homo sapiens) (Q9UBC0 whole entry, looked up): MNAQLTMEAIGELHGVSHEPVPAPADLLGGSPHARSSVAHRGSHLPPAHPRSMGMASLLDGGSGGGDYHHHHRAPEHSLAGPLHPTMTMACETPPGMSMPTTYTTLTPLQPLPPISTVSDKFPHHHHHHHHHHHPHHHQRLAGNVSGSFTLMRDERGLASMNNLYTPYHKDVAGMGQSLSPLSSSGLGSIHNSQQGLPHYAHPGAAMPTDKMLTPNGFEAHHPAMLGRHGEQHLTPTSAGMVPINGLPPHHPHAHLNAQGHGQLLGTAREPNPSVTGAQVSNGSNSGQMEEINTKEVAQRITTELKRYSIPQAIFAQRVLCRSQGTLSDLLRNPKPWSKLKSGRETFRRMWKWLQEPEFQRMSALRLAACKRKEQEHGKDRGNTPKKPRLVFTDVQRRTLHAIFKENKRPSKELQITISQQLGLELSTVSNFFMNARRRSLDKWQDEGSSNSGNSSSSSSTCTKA
Outline: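 Multiplexed mRNA reporter assay in transfected HepG2; 24 h dosing; RT-PCR plus capillary electrophoresis fluorescence; DMSO-referenced bidirectional curve fitting.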

[8] = target: Heat shock factor protein 1 (Homo sapiens) (UniProt Q00613); assay: ATG_HSE_CIS: Attagene CIS-FACTORIAL HepG2 Assay for human Heat Shock Transcription Factor 1 (HSE) (AID 2282953); settings: HepG2 HSE cis-reporter, Attagene RNA transcription; actives raise or lower the signal
Chain of Heat shock factor protein 1 (Homo sapiens) (Q00613 whole entry, looked up): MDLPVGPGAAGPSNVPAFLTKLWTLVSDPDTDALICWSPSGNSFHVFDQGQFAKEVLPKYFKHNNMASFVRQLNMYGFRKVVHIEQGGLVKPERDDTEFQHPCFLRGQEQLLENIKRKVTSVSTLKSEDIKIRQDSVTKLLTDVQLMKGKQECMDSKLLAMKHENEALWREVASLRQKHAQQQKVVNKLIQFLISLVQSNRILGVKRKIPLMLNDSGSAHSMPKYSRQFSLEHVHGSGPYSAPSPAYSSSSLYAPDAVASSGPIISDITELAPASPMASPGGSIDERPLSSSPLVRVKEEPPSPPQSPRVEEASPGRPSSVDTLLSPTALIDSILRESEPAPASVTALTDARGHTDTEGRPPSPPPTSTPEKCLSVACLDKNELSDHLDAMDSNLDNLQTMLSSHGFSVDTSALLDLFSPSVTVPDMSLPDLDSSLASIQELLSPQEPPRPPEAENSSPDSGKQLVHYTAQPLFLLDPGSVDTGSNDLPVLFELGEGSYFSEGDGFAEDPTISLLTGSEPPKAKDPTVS
Outline: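 After a 24 h incubation with test chemical, transfected HepG2 cells were harvested for RNA; reporter transcripts were measured by RT-PCR and capillary electrophoresis. Values reflect gain or loss of signal relative to DMSO.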

[9] = ATG_PBREM_CIS: Attagene CIS-FACTORIAL HepG2 Assay for human Phenobarbital-responsive Enhancer Module (PBREM) (AID 2282955); settings: HepG2 PBREM cis-reporter, Attagene multiplexed transcription; actives raise or lower the signal
Outline: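 After a 24 h incubation with test chemical, transfected HepG2 cells yield total RNA; reporter-specific RT-PCR products are fluorescently labelled, HpaI-digested and resolved by capillary electrophoresis against ROX size standards.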

[10] = target: Paired box protein Pax-6 (Homo sapiens) (UniProt P26367); assay: ATG_Pax6_CIS: Attagene CIS-FACTORIAL HepG2 Assay for human Paired Box 6 (PAX6) (AID 2282956); settings: HepG2 CIS-FACTORIAL PAX6 reporter transcription, RNA readout; actives raise or lower the signal
Chain of Paired box protein Pax-6 (Homo sapiens) (P26367 whole entry, looked up): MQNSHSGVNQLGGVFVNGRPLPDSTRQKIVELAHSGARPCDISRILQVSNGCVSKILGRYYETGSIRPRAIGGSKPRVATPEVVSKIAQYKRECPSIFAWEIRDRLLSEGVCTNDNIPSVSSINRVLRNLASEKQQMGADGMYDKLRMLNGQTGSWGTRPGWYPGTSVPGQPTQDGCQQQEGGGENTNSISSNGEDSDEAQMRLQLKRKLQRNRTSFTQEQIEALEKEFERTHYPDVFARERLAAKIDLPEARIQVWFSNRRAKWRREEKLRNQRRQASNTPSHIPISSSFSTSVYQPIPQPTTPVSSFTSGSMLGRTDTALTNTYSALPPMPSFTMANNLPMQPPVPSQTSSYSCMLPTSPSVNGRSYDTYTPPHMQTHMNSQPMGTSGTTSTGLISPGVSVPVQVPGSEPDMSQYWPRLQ
Outline: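 Multiplexed cis-reporter HepG2 system; 24 h treatment; reporter mRNA read by RT-PCR/CE fluorescence; bidirectional fit vs DMSO.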

[11] = ATG_PXRE_CIS: Attagene CIS-FACTORIAL HepG2 Assay for human Pregnane X Receptor Element (PXRE) (AID 2282957); settings: HepG2 Attagene CIS-FACTORIAL PXRE reporter, mRNA; actives raise or lower the signal
Outline: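 Cells: HepG2, transiently transfected reporter units under cis promoter control. Exposure: 24 h. Detection: reporter mRNA via RT-PCR/CE fluorescence; bidirectional fitting, DMSO-referenced.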

[12] = ATG_PPRE_CIS: Attagene CIS-FACTORIAL HepG2 Assay for human Peroxisome Proliferator-activated Response Element (PPRE) (AID 2282958); settings: HepG2 PPRE cis-element reporter, Attagene transcription factor profiling; actives raise or lower the signal
Outline: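 Multiplexed reporter transcription units under cis-regulatory promoters were transfected into HepG2 cells to capture endogenous factor activity. A 24 h incubation preceded RNA isolation and fluorescent RT-PCR fragment analysis.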

[13] = ATG_RORE_CIS: Attagene CIS-FACTORIAL HepG2 Assay for human RAR-related Orphan Receptor Element (RORE) (AID 2282959); settings: HepG2 Attagene cis-factorial RORE reporter, mRNA; actives raise or lower the signal
Outline: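 Fluorescence intensity of reporter-specific cDNA fragments, separated by capillary electrophoresis, gives the signal. Source: HepG2 liver cells transiently transfected with cis-element reporters and exposed 24 h; DMSO-normalized bidirectional fit.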

[14] = ATG_Sox_CIS: Attagene CIS-FACTORIAL HepG2 Assay for human SRY-box transcription factor (SOX) (AID 2282960); settings: HepG2 Attagene cis-factorial SOX reporter, mRNA; actives raise or lower the signal
Outline: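 After 24 h of chemical treatment, transfected HepG2 reporter cells are lysed for total RNA. Transcript levels come from RT-PCR with labelled primer extension and capillary electrophoresis, analysed bidirectionally versus DMSO.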

[15] = target: Transcription factor Sp1 (Homo sapiens) (UniProt P08047); assay: ATG_Sp1_CIS: Attagene CIS-FACTORIAL HepG2 Assay for human Specificity Protein 1 (Sp1) (AID 2282961); settings: HepG2 Sp1 cis-reporter transcription, actives raise or lower the signal
Chain of Transcription factor Sp1 (Homo sapiens) (P08047 whole entry, looked up): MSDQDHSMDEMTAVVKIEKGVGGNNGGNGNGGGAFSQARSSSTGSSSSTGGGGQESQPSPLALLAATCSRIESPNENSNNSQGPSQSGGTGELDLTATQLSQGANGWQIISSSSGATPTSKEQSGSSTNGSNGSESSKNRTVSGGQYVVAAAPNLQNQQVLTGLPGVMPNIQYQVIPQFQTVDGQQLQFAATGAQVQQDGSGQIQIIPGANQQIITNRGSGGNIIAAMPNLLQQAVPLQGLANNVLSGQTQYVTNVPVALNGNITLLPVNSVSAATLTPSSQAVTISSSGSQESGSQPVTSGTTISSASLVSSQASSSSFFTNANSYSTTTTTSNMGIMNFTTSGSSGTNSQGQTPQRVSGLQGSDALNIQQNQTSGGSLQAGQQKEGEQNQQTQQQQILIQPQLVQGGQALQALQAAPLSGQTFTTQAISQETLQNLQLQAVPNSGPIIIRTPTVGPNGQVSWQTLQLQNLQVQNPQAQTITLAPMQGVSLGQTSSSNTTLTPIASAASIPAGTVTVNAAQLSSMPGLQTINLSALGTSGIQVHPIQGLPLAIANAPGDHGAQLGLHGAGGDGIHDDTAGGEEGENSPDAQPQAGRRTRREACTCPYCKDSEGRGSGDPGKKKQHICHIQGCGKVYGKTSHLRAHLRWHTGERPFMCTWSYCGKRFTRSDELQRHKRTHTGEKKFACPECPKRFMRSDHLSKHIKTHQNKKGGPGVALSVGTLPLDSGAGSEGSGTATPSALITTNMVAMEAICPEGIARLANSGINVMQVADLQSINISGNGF
Outline: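 Sp1-driven reporter mRNA, read as capillary electrophoresis fluorescence after RT-PCR, in transiently transfected HepG2 cells dosed for 24 h; signal change in either direction relative to DMSO.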

[16] = ATG_SREBP_CIS: Attagene CIS-FACTORIAL HepG2 Assay for human Sterol Regulatory Element Binding (SREBP) (AID 2282962); settings: HepG2 Attagene cis-factorial SREBP reporter, mRNA; actives raise or lower the signal
Outline: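 mRNA induction of transfected cis-promoter reporters in HepG2 cells, 24 h post-dose. Detection: RT-PCR with 6-FAM-labelled products, HpaI digest, capillary electrophoresis. DMSO served as negative control and baseline.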

[17] = target: Signal transducer and activator of transcription 3 (Homo sapiens) (UniProt P40763); assay: ATG_STAT3_CIS: Attagene CIS-FACTORIAL HepG2 Assay for human Signal Transducer and Activator of Transcription 3 (STAT3) (AID 2282963); settings: HepG2, Attagene cis-factorial STAT3 reporter transcription; actives raise or lower the signal
Chain of Signal transducer and activator of transcription 3 (Homo sapiens) (P40763 whole entry, looked up): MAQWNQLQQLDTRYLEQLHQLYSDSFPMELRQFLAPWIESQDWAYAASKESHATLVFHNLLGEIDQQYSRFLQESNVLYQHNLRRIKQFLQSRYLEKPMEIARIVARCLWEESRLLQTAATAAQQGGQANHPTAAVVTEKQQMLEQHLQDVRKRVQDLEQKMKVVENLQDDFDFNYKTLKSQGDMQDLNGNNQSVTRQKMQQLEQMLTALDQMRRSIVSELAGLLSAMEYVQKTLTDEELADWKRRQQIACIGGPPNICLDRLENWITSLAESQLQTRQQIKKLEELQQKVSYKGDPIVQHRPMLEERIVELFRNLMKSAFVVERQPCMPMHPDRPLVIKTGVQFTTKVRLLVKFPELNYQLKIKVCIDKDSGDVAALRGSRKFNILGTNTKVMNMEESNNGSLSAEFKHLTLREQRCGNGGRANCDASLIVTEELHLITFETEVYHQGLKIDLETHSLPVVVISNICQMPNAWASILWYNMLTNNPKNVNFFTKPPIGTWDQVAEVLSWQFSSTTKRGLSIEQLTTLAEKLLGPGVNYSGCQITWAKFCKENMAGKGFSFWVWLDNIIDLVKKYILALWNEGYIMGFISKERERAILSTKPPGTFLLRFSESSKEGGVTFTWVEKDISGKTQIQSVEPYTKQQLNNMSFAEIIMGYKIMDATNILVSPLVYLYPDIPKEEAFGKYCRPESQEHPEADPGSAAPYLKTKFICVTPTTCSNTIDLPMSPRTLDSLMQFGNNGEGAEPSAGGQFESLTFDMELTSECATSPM
Outline: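 Endogenous STAT3-responsive cis-element activity was read in transiently transfected HepG2 cells after 24 h treatment. Reporter transcripts were quantified via RT-PCR and capillary electrophoresis, with DMSO as negative control and bidirectional curve fitting.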

[18] = ATG_TA_CIS: Attagene CIS-FACTORIAL HepG2 Assay for human TA Basal Promoter (AID 2282964); settings: HepG2 Attagene CIS-factorial TA basal promoter reporter; actives raise or lower the signal
Outline: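 Multiplexed mRNA reporter assay, HepG2, 24 h. Reporter cDNA amplified, 6-FAM primer-extended, HpaI-cut, CE-sized; DMSO = negative control and baseline.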

[19] = ATG_GRE_CIS: Attagene CIS-FACTORIAL HepG2 Assay for human Glucocorticoid Response Elements (GRE) (AID 2282947); settings: HepG2 GRE cis-reporter, Attagene multiplex mRNA; actives raise or lower the signal
Outline: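 Transient MRTU transfection of human HepG2 liver cells; cis-regulated reporters report endogenous factors. 24 h dosing → RNA isolation → RT-PCR → 6-FAM primer extension → HpaI cut → CE fragment analysis. Bidirectional fit, DMSO negative control.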

[20] = ATG_MRE_CIS: Attagene CIS-FACTORIAL HepG2 Assay for human Metal Responsive Element (MRE) (AID 2282954); settings: HepG2 MRE cis-reporter transcription, Attagene multiplex; actives raise or lower the signal
Outline: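 Transient MRTU transfection of HepG2 (FuGene 6); 24 h dosing; total RNA → oligo(dT) RT, PCR, 6-FAM primer extension, HpaI cut, CE. Bidirectional fit vs DMSO.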

Measured: AC50

NC(=O)c1c(Cl)cccc1Cl
active: [11] 0.104 µM
inactive: [1] | [2] | [3] | [4] | [5] | [6] | [7] | [8] | [9] | [10] | [12] | [13] | [14] | [15] | [16] | [17] | [18]

COc1ccccc1O
active: [11] 69.3 µM
inactive: [1] | [2] | [19] | [3] | [4] | [5] | [6] | [7] | [8] | [20] | [9] | [10] | [12] | [13] | [14] | [15] | [16] | [17] | [18]

CCCCOCCOC(=O)c1ccccc1C(=O)OCCOCCCC
inactive: [1] | [2] | [3] | [4] | [5] | [6] | [7] | [8] | [9] | [10] | [12] | [13] | [14] | [15] | [16] | [18]
active: [20] 23.4 µM | [11] 5.46 µM

CCCCCCOC(C)=O
inactive: [1] | [2] | [19] | [3] | [4] | [5] | [7] | [20] | [9] | [10] | [11] | [12] | [14] | [15] | [16] | [18]

CCCCCCCCSCc1cc(C)c(O)c(CSCCCCCCCC)c1
active: [11] 19.8 µM
inactive: [1] | [2] | [19] | [3] | [4] | [6] | [8] | [20] | [9] | [10] | [12] | [13] | [14] | [15] | [16] | [17] | [18]

C=C1CC/C=C(\C)CC[C@@H]2[C@@H]1CC2(C)C
active: [2] 81.9 µM | [11] 26.6 µM
inactive: [1] | [3] | [4] | [5] | [6] | [8] | [20] | [9] | [10] | [14] | [15] | [16] | [18]

CC(=O)c1ccc(O)cc1
active: [11] 100 µM
inactive: [1] | [19] | [3] | [4] | [5] | [6] | [7] | [8] | [20] | [9] | [10] | [12] | [13] | [14] | [15] | [16] | [17]

CC(=O)c1ccc(C)cc1
inactive: [1] | [19] | [3] | [4] | [5] | [6] | [7] | [8] | [20] | [9] | [10] | [11] | [12] | [13] | [14] | [15] | [16] | [17] | [18]

[Na+]
inactive: [1] | [19] | [3] | [4] | [5] | [6] | [7] | [8] | [20] | [9] | [10] | [11] | [14] | [15] | [16] | [18]

CC(=O)c1ccc2ccccc2c1
inactive: [1] | [19] | [3] | [4] | [5] | [6] | [7] | [8] | [20] | [9] | [10] | [11] | [12] | [13] | [14] | [15] | [16] | [17] | [18]

CC(C)COC(=O)c1ccccc1O
inactive: [1] | [19] | [3] | [4] | [5] | [6] | [7] | [8] | [20] | [9] | [10] | [12] | [13] | [14] | [15] | [16] | [17] | [18]
active: [11] 44.8 µM

Cc1ccc(C(C)(C)O)cc1
inactive: [1] | [19] | [3] | [4] | [5] | [6] | [7] | [8] | [20] | [9] | [10] | [11] | [12] | [15] | [16] | [17] | [18]

O=S(=O)(O)c1cc(S(=O)(=O)O)c2c(N=Nc3ccccc3)c(O)ccc2c1
inactive: [1] | [19] | [3] | [4] | [5] | [6] | [7] | [8] | [20] | [9] | [10] | [11] | [14] | [15] | [16] | [17] | [18]

CCC(C)(C)C1CCC(OC)CC1 (stereo not given)
active: [11] 3.33 µM
inactive: [1] | [2] | [3] | [4] | [5] | [8] | [20] | [9] | [10] | [12] | [13] | [14] | [15] | [16] | [17] | [18]

O=C1OCc2ccccc21
inactive: [1] | [19] | [3] | [4] | [5] | [6] | [7] | [8] | [20] | [9] | [10] | [11] | [12] | [13] | [14] | [15] | [16] | [17]
